# Measurements published in article PMC7862700, “An all-to-all approach to the identification of sequence-specific readers for epigenetic DNA modifications on cytosine”.
# Key:
# Experiment in all cases: DAPPL (digital affinity profiling via proximity ligation, sequencing); 10 mM Tris-HCl pH 7.5, 50 mM NaCl, 1 mM DTT, 4% glycerol, room temperature, 30 min; GST-TFs on glutathione beads, 16-mer random dsDNA library, 0.1% formaldehyde crosslink after washing; high values mean tight binding
# FEV = target: T1, FEV (Homo sapiens, UniProt Q99581 1-238); settings: protein: recombinant; tags: N-terminal GST; dsDNA, one strand shown
# T1 sequence: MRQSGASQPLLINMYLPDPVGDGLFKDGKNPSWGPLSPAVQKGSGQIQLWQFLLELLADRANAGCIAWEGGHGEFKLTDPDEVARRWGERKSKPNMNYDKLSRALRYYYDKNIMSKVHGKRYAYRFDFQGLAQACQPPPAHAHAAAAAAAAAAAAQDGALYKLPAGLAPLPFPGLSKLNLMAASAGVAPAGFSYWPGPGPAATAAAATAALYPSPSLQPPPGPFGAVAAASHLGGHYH
# Summary of the method: (§1)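 The binding signal reported is, for every hexamer, its read frequency for a factor over its read frequency for the tag-only sample. Reads came from pools of yeast-expressed, GST-fused human transcription factors on glutathione beads, barcoded with DNA and mixed with that sample, which were incubated with 200 nmole of a random double-stranded 16-mer DNA library in Tris/NaCl/DTT/glycerol buffer at room temperature for 30 min. After washing, the pools were crosslinked with 0.1% formaldehyde, proximity-ligated with BsaI/T4 ligase for 1 h at 37 °C, PCR-amplified and sequenced on an Illumina NextSeq500.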
# ETV5 = ETV5 (Homo sapiens, UniProt P41161 1-510); settings: protein: recombinant; tags: N-terminal GST; dsDNA, one strand shown
# Chain of ETV5 (P41161 whole entry): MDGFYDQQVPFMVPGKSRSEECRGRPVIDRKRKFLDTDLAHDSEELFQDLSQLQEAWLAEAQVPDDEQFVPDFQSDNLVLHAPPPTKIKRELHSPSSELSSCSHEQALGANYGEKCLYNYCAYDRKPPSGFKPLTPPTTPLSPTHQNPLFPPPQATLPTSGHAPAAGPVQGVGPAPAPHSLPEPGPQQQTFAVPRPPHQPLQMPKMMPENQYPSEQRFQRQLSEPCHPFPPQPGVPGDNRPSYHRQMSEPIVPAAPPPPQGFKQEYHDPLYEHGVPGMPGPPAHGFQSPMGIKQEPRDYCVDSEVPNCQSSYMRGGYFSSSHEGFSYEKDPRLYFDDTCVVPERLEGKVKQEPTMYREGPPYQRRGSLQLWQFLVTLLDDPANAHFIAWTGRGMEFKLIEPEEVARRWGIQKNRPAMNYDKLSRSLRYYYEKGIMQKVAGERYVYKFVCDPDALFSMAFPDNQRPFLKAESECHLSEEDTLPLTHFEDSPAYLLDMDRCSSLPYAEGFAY
# Summary of the method: as §1
# HSF1 = HSF1 (Homo sapiens, UniProt Q00613 1-529); settings: protein: recombinant; tags: N-terminal GST; chain copies: 3; dsDNA, one strand shown
# Chain of HSF1 (Q00613 whole entry): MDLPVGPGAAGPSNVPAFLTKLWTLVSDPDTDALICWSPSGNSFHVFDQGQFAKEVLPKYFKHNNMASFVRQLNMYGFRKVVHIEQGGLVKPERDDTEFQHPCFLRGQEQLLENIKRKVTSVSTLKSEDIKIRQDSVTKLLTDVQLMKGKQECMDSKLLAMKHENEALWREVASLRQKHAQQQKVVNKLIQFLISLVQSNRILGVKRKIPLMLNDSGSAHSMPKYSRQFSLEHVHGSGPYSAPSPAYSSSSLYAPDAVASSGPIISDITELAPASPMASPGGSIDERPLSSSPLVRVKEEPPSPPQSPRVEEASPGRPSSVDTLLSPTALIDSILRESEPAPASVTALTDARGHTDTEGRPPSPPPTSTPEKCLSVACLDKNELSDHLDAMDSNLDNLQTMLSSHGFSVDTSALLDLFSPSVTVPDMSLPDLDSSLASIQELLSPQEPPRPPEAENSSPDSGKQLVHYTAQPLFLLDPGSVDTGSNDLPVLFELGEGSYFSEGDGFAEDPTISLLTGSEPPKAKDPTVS
# Summary of the method: as §1
# SPIC = target: T2, SPIC (Homo sapiens, UniProt Q8N5J4 1-248); settings: protein: recombinant; tags: N-terminal GST; dsDNA, one strand shown
# T2 sequence: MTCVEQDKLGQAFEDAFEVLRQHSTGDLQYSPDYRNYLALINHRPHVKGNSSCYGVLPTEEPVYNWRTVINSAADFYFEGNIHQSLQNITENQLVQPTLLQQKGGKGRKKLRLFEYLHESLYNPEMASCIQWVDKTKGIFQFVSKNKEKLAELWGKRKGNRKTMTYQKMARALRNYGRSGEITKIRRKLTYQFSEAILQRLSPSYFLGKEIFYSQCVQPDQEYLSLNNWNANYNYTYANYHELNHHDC
# Summary of the method: as §1
# ELF4 = ELF4 (Homo sapiens, UniProt Q99607 1-663); settings: protein: recombinant; tags: N-terminal GST; dsDNA, one strand shown
# Chain of ELF4 (Q99607 whole entry): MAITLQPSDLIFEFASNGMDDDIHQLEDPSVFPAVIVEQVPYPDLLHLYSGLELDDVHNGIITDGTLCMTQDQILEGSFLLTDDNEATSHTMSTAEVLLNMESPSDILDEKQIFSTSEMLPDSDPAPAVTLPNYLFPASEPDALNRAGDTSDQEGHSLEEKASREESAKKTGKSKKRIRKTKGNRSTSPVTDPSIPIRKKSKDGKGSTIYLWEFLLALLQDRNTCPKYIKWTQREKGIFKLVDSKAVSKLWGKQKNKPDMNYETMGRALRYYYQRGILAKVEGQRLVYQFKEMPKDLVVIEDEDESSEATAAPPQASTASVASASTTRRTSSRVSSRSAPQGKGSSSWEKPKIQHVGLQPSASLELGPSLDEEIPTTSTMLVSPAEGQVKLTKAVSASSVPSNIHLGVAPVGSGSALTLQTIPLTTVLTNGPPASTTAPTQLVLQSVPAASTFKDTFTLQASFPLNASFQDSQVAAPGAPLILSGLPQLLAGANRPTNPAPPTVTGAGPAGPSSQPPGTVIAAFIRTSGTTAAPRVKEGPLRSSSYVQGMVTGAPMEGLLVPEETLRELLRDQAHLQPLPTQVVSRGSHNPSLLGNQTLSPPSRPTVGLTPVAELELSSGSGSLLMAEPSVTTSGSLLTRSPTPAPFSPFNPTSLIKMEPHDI
# Summary of the method: as §1
# ELK4 = target: T3, ELK4 (Homo sapiens, UniProt P28324-2 1-405); settings: protein: recombinant; tags: N-terminal GST; dsDNA, one strand shown
# T3 sequence: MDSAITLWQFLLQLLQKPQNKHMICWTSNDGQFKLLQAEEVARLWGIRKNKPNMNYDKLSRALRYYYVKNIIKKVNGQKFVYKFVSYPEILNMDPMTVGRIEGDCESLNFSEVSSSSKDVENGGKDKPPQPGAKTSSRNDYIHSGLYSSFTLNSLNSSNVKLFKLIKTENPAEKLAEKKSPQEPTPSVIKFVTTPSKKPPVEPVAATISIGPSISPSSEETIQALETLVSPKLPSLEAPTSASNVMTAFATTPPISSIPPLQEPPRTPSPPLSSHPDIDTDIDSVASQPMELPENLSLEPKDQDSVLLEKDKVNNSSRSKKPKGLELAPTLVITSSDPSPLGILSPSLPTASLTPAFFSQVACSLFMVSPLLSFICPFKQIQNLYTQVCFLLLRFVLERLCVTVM
# Summary of the method: as §1
# ETV2 = target: T4, ETV2 (Homo sapiens, UniProt O00321 1-342); settings: protein: recombinant; tags: N-terminal GST; dsDNA, one strand shown
# T4 sequence: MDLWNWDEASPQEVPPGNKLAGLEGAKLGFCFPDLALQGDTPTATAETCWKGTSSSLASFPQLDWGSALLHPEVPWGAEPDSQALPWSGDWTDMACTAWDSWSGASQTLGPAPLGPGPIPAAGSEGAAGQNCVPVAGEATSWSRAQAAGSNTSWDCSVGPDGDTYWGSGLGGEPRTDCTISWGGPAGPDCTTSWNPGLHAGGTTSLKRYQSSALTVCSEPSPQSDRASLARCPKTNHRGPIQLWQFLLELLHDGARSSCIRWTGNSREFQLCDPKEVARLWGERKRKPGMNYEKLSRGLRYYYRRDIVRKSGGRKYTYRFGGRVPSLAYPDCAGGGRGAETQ
# Summary of the method: as §1
# ELF3 = target: T5, ELF3 (Homo sapiens, UniProt P78545 1-371); settings: protein: recombinant; tags: N-terminal GST; dsDNA, one strand shown
# T5 sequence: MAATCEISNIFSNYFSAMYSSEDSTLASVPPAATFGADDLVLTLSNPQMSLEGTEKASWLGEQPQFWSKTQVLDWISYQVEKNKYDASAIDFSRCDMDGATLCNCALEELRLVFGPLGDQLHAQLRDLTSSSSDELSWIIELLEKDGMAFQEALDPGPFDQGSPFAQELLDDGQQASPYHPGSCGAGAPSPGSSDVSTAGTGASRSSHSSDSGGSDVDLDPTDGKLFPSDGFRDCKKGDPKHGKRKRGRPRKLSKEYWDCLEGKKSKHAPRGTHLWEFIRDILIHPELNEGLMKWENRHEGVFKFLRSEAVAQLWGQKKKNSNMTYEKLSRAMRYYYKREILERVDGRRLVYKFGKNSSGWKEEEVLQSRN
# Summary of the method: as §1
# CRX = CRX (Homo sapiens, UniProt O43186 1-299); settings: protein: recombinant; tags: N-terminal GST; dsDNA, one strand shown
# Chain of CRX (O43186 whole entry): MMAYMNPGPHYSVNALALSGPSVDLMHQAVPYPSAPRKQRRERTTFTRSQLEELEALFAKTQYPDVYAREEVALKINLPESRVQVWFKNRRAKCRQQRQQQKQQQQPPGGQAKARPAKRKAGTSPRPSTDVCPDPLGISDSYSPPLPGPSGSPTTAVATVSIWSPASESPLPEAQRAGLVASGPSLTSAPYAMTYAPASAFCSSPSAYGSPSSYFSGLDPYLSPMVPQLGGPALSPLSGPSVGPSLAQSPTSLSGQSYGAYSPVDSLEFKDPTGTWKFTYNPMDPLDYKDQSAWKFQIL
# Summary of the method: as §1
# ETV1 = ETV1 (Homo sapiens, UniProt P50549 1-477); settings: protein: recombinant; tags: N-terminal GST; dsDNA, one strand shown
# Chain of ETV1 (P50549 whole entry): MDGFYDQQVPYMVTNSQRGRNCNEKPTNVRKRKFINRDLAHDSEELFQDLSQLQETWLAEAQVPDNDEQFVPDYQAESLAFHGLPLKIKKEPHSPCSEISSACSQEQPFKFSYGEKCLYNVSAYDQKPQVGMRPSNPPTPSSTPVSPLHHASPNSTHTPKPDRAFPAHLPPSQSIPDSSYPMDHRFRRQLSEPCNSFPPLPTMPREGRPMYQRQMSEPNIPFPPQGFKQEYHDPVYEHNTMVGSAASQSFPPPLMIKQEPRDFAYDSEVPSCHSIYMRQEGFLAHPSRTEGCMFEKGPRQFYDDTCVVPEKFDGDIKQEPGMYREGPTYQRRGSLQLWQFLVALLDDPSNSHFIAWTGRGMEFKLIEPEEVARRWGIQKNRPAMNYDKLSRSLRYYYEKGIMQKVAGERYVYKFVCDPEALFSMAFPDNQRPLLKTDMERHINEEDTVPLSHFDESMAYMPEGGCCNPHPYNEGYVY
# Summary of the method: as §1
# ERF = target: T6, ERF (Homo sapiens, UniProt P50548 1-548); settings: protein: recombinant; tags: N-terminal GST; dsDNA, one strand shown
# T6 sequence: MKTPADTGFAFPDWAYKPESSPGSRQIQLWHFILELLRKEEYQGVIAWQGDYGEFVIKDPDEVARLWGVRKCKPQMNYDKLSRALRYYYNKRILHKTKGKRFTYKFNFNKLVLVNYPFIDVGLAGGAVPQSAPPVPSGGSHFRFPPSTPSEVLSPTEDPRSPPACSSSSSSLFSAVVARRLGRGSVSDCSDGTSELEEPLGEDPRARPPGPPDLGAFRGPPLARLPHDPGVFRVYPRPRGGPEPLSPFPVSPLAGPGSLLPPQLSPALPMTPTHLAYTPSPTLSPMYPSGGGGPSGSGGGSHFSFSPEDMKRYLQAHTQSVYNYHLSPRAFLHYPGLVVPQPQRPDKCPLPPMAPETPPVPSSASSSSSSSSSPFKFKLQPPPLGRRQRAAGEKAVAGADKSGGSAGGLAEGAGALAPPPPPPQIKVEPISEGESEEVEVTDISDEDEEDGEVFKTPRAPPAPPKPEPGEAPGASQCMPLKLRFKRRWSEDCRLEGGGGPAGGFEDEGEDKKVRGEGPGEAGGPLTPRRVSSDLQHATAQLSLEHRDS
# Summary of the method: as §1
# ETV3L = target: T7, ETV3L (Homo sapiens, UniProt Q6ZN32 1-361); settings: protein: recombinant; tags: N-terminal GST; dsDNA, one strand shown
# T7 sequence: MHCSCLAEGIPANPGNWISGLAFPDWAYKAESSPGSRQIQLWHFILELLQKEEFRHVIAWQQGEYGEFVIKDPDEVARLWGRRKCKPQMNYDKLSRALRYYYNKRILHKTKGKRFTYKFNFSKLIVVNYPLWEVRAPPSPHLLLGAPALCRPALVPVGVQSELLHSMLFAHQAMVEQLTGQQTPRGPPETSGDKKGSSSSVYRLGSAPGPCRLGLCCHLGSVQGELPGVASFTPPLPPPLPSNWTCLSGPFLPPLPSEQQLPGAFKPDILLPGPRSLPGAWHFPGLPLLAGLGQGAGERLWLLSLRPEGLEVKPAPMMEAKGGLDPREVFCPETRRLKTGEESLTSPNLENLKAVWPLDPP
# Summary of the method: as §1
# ETS2 = target: T8, ETS2 (Homo sapiens, UniProt P15036 1-469); settings: protein: recombinant; tags: N-terminal GST; dsDNA, one strand shown
# T8 sequence: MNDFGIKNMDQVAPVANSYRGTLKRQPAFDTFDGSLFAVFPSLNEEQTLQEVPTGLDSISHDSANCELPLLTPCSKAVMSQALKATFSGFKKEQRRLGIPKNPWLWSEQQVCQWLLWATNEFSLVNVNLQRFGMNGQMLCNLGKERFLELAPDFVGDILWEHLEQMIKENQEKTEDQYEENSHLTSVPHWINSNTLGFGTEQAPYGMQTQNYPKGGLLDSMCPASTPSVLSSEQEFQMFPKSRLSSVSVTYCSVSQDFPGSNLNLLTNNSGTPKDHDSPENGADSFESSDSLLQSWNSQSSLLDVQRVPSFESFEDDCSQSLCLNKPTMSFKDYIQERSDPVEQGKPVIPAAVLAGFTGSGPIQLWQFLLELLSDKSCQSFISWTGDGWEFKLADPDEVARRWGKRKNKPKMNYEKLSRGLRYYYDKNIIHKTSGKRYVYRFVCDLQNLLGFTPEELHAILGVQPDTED
# Summary of the method: as §1
# SPDEF = target: T9, SPDEF (Homo sapiens, UniProt O95238 1-335); settings: protein: recombinant; tags: N-terminal GST; dsDNA, one strand shown
# T9 sequence: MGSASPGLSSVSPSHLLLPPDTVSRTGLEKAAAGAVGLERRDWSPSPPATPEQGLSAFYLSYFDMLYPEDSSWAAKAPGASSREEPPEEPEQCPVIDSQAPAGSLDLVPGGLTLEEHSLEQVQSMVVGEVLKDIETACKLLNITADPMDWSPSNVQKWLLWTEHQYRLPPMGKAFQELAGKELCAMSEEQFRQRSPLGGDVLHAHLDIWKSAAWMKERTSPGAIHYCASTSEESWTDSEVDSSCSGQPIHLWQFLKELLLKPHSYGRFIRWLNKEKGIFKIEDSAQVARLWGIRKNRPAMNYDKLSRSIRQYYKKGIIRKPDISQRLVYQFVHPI
# Summary of the method: as §1
# ETV7 = target: T10, ETV7 (Homo sapiens, UniProt Q9Y603 1-341); settings: protein: recombinant; tags: N-terminal GST; dsDNA, one strand shown
# T10 sequence: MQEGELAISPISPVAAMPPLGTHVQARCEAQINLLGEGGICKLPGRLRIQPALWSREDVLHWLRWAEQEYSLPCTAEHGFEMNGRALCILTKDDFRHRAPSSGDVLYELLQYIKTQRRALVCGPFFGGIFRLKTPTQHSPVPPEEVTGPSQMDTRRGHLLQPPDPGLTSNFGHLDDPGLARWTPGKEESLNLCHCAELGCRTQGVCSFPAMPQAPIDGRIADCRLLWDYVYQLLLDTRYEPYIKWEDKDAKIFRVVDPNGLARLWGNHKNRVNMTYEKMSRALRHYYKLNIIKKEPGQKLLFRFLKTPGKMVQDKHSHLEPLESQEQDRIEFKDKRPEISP
# Summary of the method: as §1
# ELF5 = target: T11, ELF5 (Homo sapiens, UniProt Q9UKW6-2 1-255); settings: protein: recombinant; tags: N-terminal GST; dsDNA, one strand shown
# T11 sequence: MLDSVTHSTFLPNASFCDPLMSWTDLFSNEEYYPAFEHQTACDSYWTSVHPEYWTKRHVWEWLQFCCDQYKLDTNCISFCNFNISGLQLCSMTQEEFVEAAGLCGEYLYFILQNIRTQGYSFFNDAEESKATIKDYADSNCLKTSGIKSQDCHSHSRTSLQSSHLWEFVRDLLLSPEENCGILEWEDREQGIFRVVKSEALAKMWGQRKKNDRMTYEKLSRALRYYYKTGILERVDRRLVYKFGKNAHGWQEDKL
# Summary of the method: as §1
# ETV3 = target: T12, ETV3 (Homo sapiens, UniProt P41162-2 1-143); settings: protein: recombinant; tags: N-terminal GST; dsDNA, one strand shown
# T12 sequence: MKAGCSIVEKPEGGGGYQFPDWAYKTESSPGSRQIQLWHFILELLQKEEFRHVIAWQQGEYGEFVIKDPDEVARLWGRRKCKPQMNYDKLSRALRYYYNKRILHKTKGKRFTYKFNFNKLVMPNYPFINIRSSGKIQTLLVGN
# Summary of the method: as §1
# ETV6 = ETV6 (Homo sapiens, UniProt P41212 1-452); settings: protein: recombinant; tags: N-terminal GST; dsDNA, one strand shown
# Chain of ETV6 (P41212 whole entry): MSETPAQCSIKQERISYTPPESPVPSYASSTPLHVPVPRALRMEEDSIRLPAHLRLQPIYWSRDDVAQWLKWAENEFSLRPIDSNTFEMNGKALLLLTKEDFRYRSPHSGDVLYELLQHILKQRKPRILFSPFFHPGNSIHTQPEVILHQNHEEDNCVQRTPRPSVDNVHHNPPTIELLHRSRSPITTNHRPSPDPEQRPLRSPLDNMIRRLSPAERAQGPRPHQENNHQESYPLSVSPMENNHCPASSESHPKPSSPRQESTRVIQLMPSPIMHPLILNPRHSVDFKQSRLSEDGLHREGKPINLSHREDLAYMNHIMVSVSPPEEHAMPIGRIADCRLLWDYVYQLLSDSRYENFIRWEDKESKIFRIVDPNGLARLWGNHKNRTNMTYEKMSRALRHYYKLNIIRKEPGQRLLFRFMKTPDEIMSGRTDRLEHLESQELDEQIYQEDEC
# Summary of the method: as §1
sequence,measurement,setting,value
TTGATA,binding signal,FEV,"1.13 fold enrichment (6-mer frequency, TF over GST control)"
same,binding signal,ETV5,"1.15 fold enrichment (6-mer frequency, TF over GST control)"
same,binding signal,HSF1,"1.19 fold enrichment (6-mer frequency, TF over GST control)"
same,binding signal,SPIC,"1.36 fold enrichment (6-mer frequency, TF over GST control)"
same,binding signal,ELF4,"1.29 fold enrichment (6-mer frequency, TF over GST control)"
same,binding signal,ELK4,"1.42 fold enrichment (6-mer frequency, TF over GST control)"
same,binding signal,ETV2,"1.23 fold enrichment (6-mer frequency, TF over GST control)"
same,binding signal,ELF3,"1.03 fold enrichment (6-mer frequency, TF over GST control)"
same,binding signal,CRX,"1.53 fold enrichment (6-mer frequency, TF over GST control)"
same,binding signal,ETV1,"1.25 fold enrichment (6-mer frequency, TF over GST control)"
same,binding signal,ERF,"1.24 fold enrichment (6-mer frequency, TF over GST control)"
same,binding signal,ETV3L,"1.27 fold enrichment (6-mer frequency, TF over GST control)"
same,binding signal,ETS2,"1.15 fold enrichment (6-mer frequency, TF over GST control)"
same,binding signal,SPDEF,"1.13 fold enrichment (6-mer frequency, TF over GST control)"
same,binding signal,ETV7,"1.23 fold enrichment (6-mer frequency, TF over GST control)"
same,binding signal,ELF5,"1.21 fold enrichment (6-mer frequency, TF over GST control)"
same,binding signal,ETV3,"1.25 fold enrichment (6-mer frequency, TF over GST control)"
same,binding signal,ETV6,"1.14 fold enrichment (6-mer frequency, TF over GST control)"
